Laboratory results: ChEMBL document CHEMBL4513216, “Probing the Open Global Health Chemical Diversity Library for Multistage-Active Starting Points for Next-Generation Antimalarials” (ACS Infect Dis, 2020)
Hit rate of the full screen: of about 69,000 compounds, about 8,600 (12%) showed an effect of 50% or more. Shown is part of a subset that was picked to be rich in strong results.

tested on: Plasmodium berghei; assay: Screen against P. berghei liver stage (PbLuc), transformed with Luciferase, at 10uM; type: functional, HepG2; conditions: tested at 10 uM

Row | SMILES | INHIBITION [%]
1 | CC(NC(=O)NCCNc1ncccn1)c1cccs1 (configuration not stated) | 56.6
2 | COc1ccc(CNCC2CN(C3CC3)CCO2)cc1C (configuration not stated) | 10.2
3 | CC(Cn1cncn1)NC(=O)Nc1ccc(F)cc1OCC1CC1 (configuration not stated) | -21.1
4 | Cn1cc(NC(=O)NCc2ccsc2)ccc1=O | 16.1
5 | COc1ccc(CN(C)C(=O)CCC(=O)c2cccs2)c(OC)c1OC | 50.1
6 | Cn1cccc1C(=O)NC1CCN(c2ccc(OC(F)(F)F)cc2)CC1 | 64.9
7 | O=C(CCn1cc(Cl)cn1)N1C[C@H]2CC[C@@H](C1)N(Cc1ccccn1)C2 | -29.1
8 | CC(=O)N(C)c1nc(CN2CCN(c3nccs3)CC2)cs1 | 38.3
9 | COc1ccc2c(ccn2CC(=O)Nc2n[nH]c(CC(C)C)n2)c1 | 16
10 | Cc1ccc(OCc2occc2C(=O)N2CC[C@H](CO)[C@@H](O)C2)cc1 | 26.6
11 | CC(C)NC(=O)N1CCc2ncc(CN3CCOCC3)n2CC1 | 21.6
12 | CC(NC(=O)CSCC#N)c1cccc(Cl)c1 (configuration not stated) | -29.7
13 | COc1ccc(CN2CCC3(CC2)CCN(CC(=O)N(C)C)C3=O)cc1 | -8.51
14 | COCCC(=O)N1CCCC1c1csc(Nc2ccccn2)n1 (configuration not stated) | 30.8
15 | Cc1nc[nH]c1C(=O)NCc1cccnc1N(C)C1CCCCC1 | 26.8
16 | COc1c(CNCCNC(=O)c2ccccc2)c(C)nn1C | 15.3
17 | Cn1ccnc1CN1CCC(F)(F)C2(CCN(c3cnccn3)C2)C1 (configuration not stated) | -38.9
18 | COc1ncccc1CN1CCC2(CC1)CC(OCC1CC1)CO2 (configuration not stated) | 56.4
19 | Cc1noc(C)c1C(=O)N1CC[C@]2(C[C@@H](OCc3cccnc3)CO2)C1 | 10.1
20 | CCc1cc(N2CCN(c3ccc(Cl)cn3)CC2)n2nccc2n1 | 81.2
21 | CN(C)CCOCC1CN(Cc2ccncc2)Cc2nnn(C)c21 (configuration not stated) | 3.58
22 | O=C1CCc2cc(NC(=O)N3CCCN(Cc4cccs4)CC3)ccc21 | 53.8

Row | SMILES | INHIBITION [%]
23 | Cc1ccc(S(C)(=O)=O)cc1C(=O)N1CCCC(n2cncn2)C1 (configuration not stated) | -12.1
24 | Cc1nc(C2CCCN(C(=O)CCCn3cccn3)C2)no1 (configuration not stated) | 53.5
25 | Cn1ncc2c1NC(=O)CC2c1ccc(Cl)cc1Cl (configuration not stated) | 34
26 | CCOCCCC(=O)Nc1cccnc1-n1ccnc1C | 7.92
27 | CCc1c(C)sc2nc3n(CCN4CCCCC4)nc(SC)n3c(=O)c12 | 35.1
28 | O=C(c1cscn1)N1CC[C@@H]2[C@@H]1CCN2CC1CCOCC1 | -41
29 | CNC(=O)[C@@H]1C[C@@H](NC(=O)c2ccc(OC)o2)CN1Cc1sccc1C | 20.8
30 | CCN(CC)C(=O)Cn1ccc2cc(NC(C)=O)ccc21 | -37.31
31 | CCOCc1nc(-c2ccc(F)cc2Cl)n(C2CCN(C)CC2)n1 | 8.51
32 | CN1CCN(CC(NCc2ccc(F)c(F)c2)c2ccccc2)CC1 (configuration not stated) | 8.31
33 | COc1cccc(CN2CCC(O)(c3ccc(C)cn3)CC2)c1OC | -57.5
34 | O=C(O)c1ccccc1-n1cc(CN2CCOC(c3cc[nH]n3)C2)cn1 (configuration not stated) | 20.7
35 | c1ccc(-c2cnc3n2CCNC32CCNCC2)cc1 | -30.1
36 | Cc1ccc(N2CC[C@H]3C[C@@H](C(=O)N4CCOCC4)O[C@H]3C2)nn1 | 34.1
37 | CCN1CCN(c2ccc(C(=O)NCc3cc(C)no3)cc2F)CC1 | 11.7
38 | CN(Cc1cnn(C)c1)CC(O)c1ccc2c(c1)OCO2 (configuration not stated) | 46.6
39 | O=C(NC[C@H]1CCCC[C@H]1O)c1cccc2[nH]c(-c3ccco3)nc12 | 23.3
40 | Cc1nccn1CCCn1cncc1-c1ccc2c(c1)CCCN2C | 41.5
41 | Cc1cc(C)n(CC2CCCN2C(=O)c2ccc3ccccc3n2)n1 (configuration not stated) | 21
42 | COc1ccccc1C(=O)N1CCCC1c1ncc2c(n1)CCNC2 (configuration not stated) | 26.3
43 | C[S+]([O-])c1cccc(NC(=O)N[C@H](CCO)c2ccccc2)c1 (some centres not stated) | 11.5
44 | O=C(Cc1ccccc1F)N1CCN(C(=O)c2ccoc2)CC1 | 16.6

Row | SMILES | INHIBITION [%]
45 | CN1CCN(C(=O)c2cnc3c(cnn3C3CCCC3)c2)CC1 | 24.8
46 | CC(C)(C)c1nc(CN(Cc2cccs2)CC2CCCO2)no1 (configuration not stated) | 11.2
47 | O=C(NC1CC1)c1ccn(COc2c(Cl)cccc2Cl)n1 | 43.3
48 | Cc1cc(C(=O)N2CCn3cc(CN4CCN(C)CC4)nc3C2)no1 | 32.2
49 | O=C(Cc1ccc(F)cc1)NCCNc1cc(N2CCCC2)ncn1 | 31.7
50 | COCCc1noc(CN2CCN(c3ccc(OC)cc3)C(=O)C2C)n1 (configuration not stated) | 3.3
51 | Cn1ccc(N2CCCC(NC(=O)c3ccsc3)C2=O)n1 (configuration not stated) | 72.5
52 | CC(C)c1nnc(NC(=O)NC2CCN(Cc3ccccc3)C2)s1 (configuration not stated) | -15.05
53 | CN(C)C[C@@H]1CCC[C@@H]2CN(c3nccc(C(F)(F)F)n3)C[C@@H]21 | -3.58
54 | COCCCOc1ccc(C(=O)N(C)Cc2cccc(O)c2)cn1 | 38
55 | CCNC(=O)[C@@H]1CCCN1C(=O)c1cccc(CCC(C)(C)O)c1 | -26.8
56 | COc1cccc(-c2nc3c([nH]2)CCNC3)c1F | 61
57 | Cc1nn(-c2ccccc2)nc1C(=O)NCC(c1ccco1)N(C)C (configuration not stated) | 8.48
58 | O=C(CC1CCN(CCc2ccccc2)CC1)N1CCCOCC1 | 33.2
59 | O=C(CCN1CCCC(CO)(CC2CC2)C1)NC1CCCCC1 (configuration not stated) | 34.5
60 | Fc1ccc(-c2nc(CNCCn3cccn3)cs2)cc1 | 4.02
61 | COc1cccc([C@@]2(O)CC[C@@H]3CN(C(=O)c4c[nH]nc4C)C[C@@H]32)c1 | 15.15
62 | CCS(=O)(=O)N[C@@H]1CN(Cc2cc(C)on2)C[C@@H]2CCCO[C@@H]21 | 21
63 | O=c1oc(-c2ccc(F)cc2)nn1CN1CCCCC1 | 23.7
64 | CC(C)C(=O)N1Cc2ccccc2CC2(CCCCN2C)C1 (configuration not stated) | 53.2
65 | CC(NC(=O)CN1CCN(c2cccc(Cl)c2)CC1)c1ccco1 (configuration not stated) | 22.6
66 | Cc1cccc(OCCN2CCN(Cc3noc(C)n3)CC2)c1 | 30.6

Row | SMILES | INHIBITION [%]
67 | Cn1ncc2c1CCCN(C(=O)C1CCCC1)C2 | 22.75
68 | CN(Cc1noc(C2CC2)n1)C1CCN(Cc2cccc(F)c2F)C1 (configuration not stated) | -31.96
69 | Cc1nnc(N2C[C@@H](OCCCn3cccn3)[C@H]3OCCC[C@H]32)s1 | 50.1
70 | COCCCC1(CO)CCCN(Cc2ccc(F)c(OC)c2)C1 (configuration not stated) | -58.9
71 | COCC(O)CN1CCC(NC(=O)c2ccccc2Cl)CC1 (configuration not stated) | 19.6
72 | CCc1cc(N(C)Cc2ncc[nH]2)nc(N2CCOCC2)n1 | 25.8
73 | N#CCCN(C(=O)CN1CCCC1c1ccccc1Cl)c1ccccc1 (configuration not stated) | 67.1
74 | Cc1nc[nH]c1-c1nccn1CCN1CCCC1=O | -4.95
75 | CC(C)c1ccc(/C=C/CC(=O)NC2CCN(C(N)=O)CC2)cc1 | 83.5
76 | CCC1=N[C@@]2(CC[C@@H]3CN(CC4CC4)C[C@@H]32)C(=O)N1C | 24.5
77 | CNS(=O)(=O)c1ccsc1C(=O)OC | 37.6
78 | CC(Oc1ccccc1)C(=O)N1CCCN(Cc2cscn2)CC1 (configuration not stated) | 27.25
79 | CCS(=O)(=O)NC1CCc2c(ccc(=O)n2CC2CC2)C1 (configuration not stated) | 35.7
80 | CCn1c(NCc2ccc(OC)cc2)nc2c(C)nn(C)c2c1=O | 13.5
81 | CNC(=O)CCS(=O)(=O)Cc1nnnn1-c1ccccc1 | 31.2
82 | Cc1nnc(N2C[C@H]3OCC[C@H]3[C@H](C(=O)NCC3CC3)C2)s1 | 66.9
83 | O=C(NCc1ccco1)[C@@H]1CCO[C@@H]2CCN(c3ncccn3)C[C@H]21 | 17.1
84 | N#Cc1cccnc1OC1CCN(S(=O)(=O)c2ccc(F)c(Cl)c2)CC1 | 64.3
85 | Fc1ccc2[nH]c3c(c2c1)CCN1C(c2ccccn2)N2CCC31CC2 (configuration not stated) | -23.4
86 | COCC(O)CN(C)c1cc(C(F)(F)F)nc(-c2cccnc2)n1 (configuration not stated) | 85.1
87 | Cc1csc(CN2CC[C@H]3C[C@@H](c4nc(C)no4)O[C@@H]3C2)n1 | -11.6
88 | Cc1ccccc1CSc1nc(N)cc(N2CCCC(O)C2)n1 (configuration not stated) | 15.2

Row | SMILES | INHIBITION [%]
89 | Fc1cnc(N2CCCC3(CCN(Cc4cccs4)C3)C2)nc1 (configuration not stated) | 57.9
90 | CN(Cc1ccccn1)C1CC2(CCN(Cc3ccccn3)CC2)C1 | 47.4
91 | Cc1cc(-n2nc(C3CC3)nc2-c2csnn2)ccn1 | 19.5
92 | COc1cc(C)ccc1C(=O)N1C[C@@H](CN(C)CCO)[C@@H](CO)C1 | -1.38
93 | O=C(NC1CCN(c2ccccc2Br)C1)c1c[nH]nn1 (configuration not stated) | 34.2
94 | CCn1cnnc1CNC(=O)N1CCN(c2nccs2)CC1 | 27.8
95 | CC1(C)Oc2ccc(S(=O)(=O)NCCCn3ccnc3)cc2NC1=O | 17.4
96 | Cc1cc(=O)[nH]c(-n2nc(C3CC3)cc2N)n1 | 68.9
97 | COc1ccc(Cl)cc1CNC(=O)CN1CCC2(CCOC2)C1 (configuration not stated) | 39.6
98 | O=C1CC[C@H]2CN(Cc3cccnc3)CC[C@H]2N1CCc1c[nH]cn1 | 23.9
99 | COc1c(CNC2CCc3ccccc32)c(C(C)C)nn1C (configuration not stated) | 11.2
100 | Cc1c(C(=O)NC2CCCC2)nnn1-c1ccccc1 | -133
101 | O=C1CSCN1CC(=O)N1CCCC1c1nc2ccccc2s1 (configuration not stated) | 32.3
102 | Cc1ccc(CN2CCC3(CC2)C(c2ccccc2)CC(=O)N3C)o1 (configuration not stated) | 51.2
103 | Cc1noc(CN2Cc3ccccc3CC2c2nnc(C)o2)n1 (configuration not stated) | 20.2
104 | CNC(=O)c1cccc(CNC(C)c2cc(Cl)ccc2OC)c1 (configuration not stated) | 18.9
105 | CN1CCC(c2nc3ccc(-c4ccccc4)cn3n2)CC1 | -15.7
106 | CCOCC1c2c(ncn2C(C)C)CCN1C(=O)CC (configuration not stated) | 29.8
107 | Cc1ccsc1CN1CCc2nc3ccsc3c(=O)n2CC1 | 35.2
